Screening results: PubChem, National Center for Advancing Translational Sciences (NCATS)
HP1b binding inh – HTS for Inhibitors of HP1-beta Chromodomain Interactions with Methylated Histone Tails | AlphaScreen HP1-beta / biotin-H3K9me3 peptide binding | Potency, µM (titrated, usually from 114 µM), actives largely listed as inhibitors | actives 0.56% (n = 390,000) | Chromobox protein homolog 1 (Homo sapiens), P83916; further: nearly all actives have a fitted effect of over 70% in size
Target sequence (P83916 whole entry, looked up): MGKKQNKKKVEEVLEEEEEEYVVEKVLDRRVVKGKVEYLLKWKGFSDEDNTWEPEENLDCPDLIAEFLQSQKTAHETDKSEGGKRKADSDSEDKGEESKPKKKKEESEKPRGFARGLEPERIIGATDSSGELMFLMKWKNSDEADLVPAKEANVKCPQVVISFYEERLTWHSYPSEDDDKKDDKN
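Compound inhibition of the preformed complex between 50 nM HP1-beta and 50 nM biotinylated H3K9me3 peptide was read by AlphaScreen. Buffer was PBS pH 7.4 with 0.01% Tween-20. Incubations ran 30 min at room temperature, with 10 ug/mL donor/acceptor beads.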
BAZ2B inh – qHTS Assay for Inhibitors of BAZ2B; Bromodomain adjacent to zinc finger domain protein 2B (Homo sapiens), Q9UIF8; AlphaScreen BAZ2B-H3K14Ac peptide displacement; Potency, µM (highest dose often 114 µM), hits mostly inhibitors; actives 4.4% (n = 360,000); further: nearly all actives have a fitted effect of over 60% in size
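Compounds, titrated to a top concentration of 110 uM, were incubated 30 min at room temperature with preformed BAZ2B/acetyl-K14 H3 peptide complex (50 nM each). Proximity signal was measured by AlphaScreen after 20 min with beads.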
PLK1 PBD inh – qHTS for Inhibitors of PLK1-PDB (polo-like kinase 1 - polo-box domain): Primary Screen; Serine/threonine-protein kinase PLK1 (Homo sapiens), P53350; Plk1 PBD binding of FITC phosphopeptide, fluorescence polarization; Potency, µM, actives largely listed as inhibitors; actives 2.8% (n = 360,000); AID 720504, 2013; further: series mostly up to about 57 µM; nearly all actives have a fitted effect of over 65% in size
G9a block – qHTS Assay for Inhibitors of Histone Lysine Methyltransferase G9a | Histone-lysine N-methyltransferase EHMT2 (Homo sapiens), Q96KQ7 | G9a H3K9 monomethylation, AlphaScreen, 2 h | Potency, µM (highest dose often 102 µM), hits mostly inhibitors | actives 8.8% (n = 350,000); further: nearly all actives have a fitted effect of over 75% in size
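Quantitative HTS format: methyltransferase activity on a biotin-tagged H3K9 peptide is measured by AlphaScreen, using a rabbit anti-monomethyl-H3K9 antibody with streptavidin donor and anti-IgG acceptor beads. Final levels are 20 nM enzyme, 500 nM peptide, 20 uM SAM; 2 h RT.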
JMJD2A Tudor inh – qHTS Assay for Inhibitors of JMJD2A-Tudor Domain; Potency, µM (series often up to 114 µM), hits mostly inhibitors; actives 4.4% (n = 390,000); AlphaScreen JMJD2A-Tudor / H3K4me3 peptide binding; AID 504339, 2011; further: nearly all actives have a fitted effect of over 50% in size
PI5P4Ka inh – qHTS for Inhibitors of phosphatidylinositol 5-phosphate 4-kinase (PI5P4K); PI5P4Kalpha enzyme, ADP-Glo luminescence, 60 min; stronger effect = lower value; max response, %; Phosphatidylinositol 5-phosphate 4-kinase type-2 alpha (Homo sapiens), P48426; actives 1.2% (n = 330,000); AID 652105, 2013; active means max response of -50% or lower; inconclusive means between -30% and -50%; inactive means -30% or higher; further: value at the top dose of about 77 µM
Target sequence (P48426 whole entry, looked up): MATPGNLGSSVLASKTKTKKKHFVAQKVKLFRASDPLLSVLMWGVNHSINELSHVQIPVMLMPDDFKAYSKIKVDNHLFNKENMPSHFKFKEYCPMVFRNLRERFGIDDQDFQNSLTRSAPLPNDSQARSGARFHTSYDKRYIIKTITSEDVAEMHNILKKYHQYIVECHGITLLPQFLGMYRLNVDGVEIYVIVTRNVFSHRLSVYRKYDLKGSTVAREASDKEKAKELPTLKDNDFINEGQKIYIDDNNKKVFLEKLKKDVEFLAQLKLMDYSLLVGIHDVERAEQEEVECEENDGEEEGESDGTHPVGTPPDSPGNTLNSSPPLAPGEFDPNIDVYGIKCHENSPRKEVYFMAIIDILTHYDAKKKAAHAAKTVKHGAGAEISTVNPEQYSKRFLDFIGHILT
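Human PI5P4Kalpha with substrate in 0.038 M HEPES pH 7.4, 0.28 mM EGTA, 0.1% CHAPS, 5% DMSO; reaction started with 5 microM ATP (final), 60 min at room temperature. ADP formed read by ADP-Glo luminescence.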
Hits are given with their value; - = inactive; ? = inconclusive; . = no result shown; [ ] = another dose, or the depositor's remark. A selection: hits, their analogues and other compounds. The true share with any hit is near 12%. Unless noted, the call rests on the fitted dose curve; in most records, active means well fitted curve in the direction sought with a large enough effect; inconclusive means small, poorly fitted or top-dose-only effect, or another doubt; inactive means no such curve, though single readings can be large; an effect the other way counts as inactive or inconclusive.

SMILES | HP1b binding inh | BAZ2B inh | PLK1 PBD inh | G9a block | JMJD2A Tudor inh | PI5P4Ka inh
CCCC(=O)Nc1cc(OC)c(NC(=S)Nc2ccc(CC)cc2)cc1OC | - | . | - | . | - | -
Cc1cc(C(=O)CCC(=O)N(C)CC(=O)Nc2c(Cl)cccc2Cl)c(C)s1 | - | - | - | - | - | -
CCOC(=O)C1=CNS(=O)(=O)NC1c1ccc(C)cc1 (stereo not drawn) | - | . | - | . | - | -
CN(Cc1ccccc1)C(=O)c1ccc2c(c1)N(Cc1ccccc1F)C(=O)c1ccccc1S2(=O)=O | - | - | . | - | - | .
CC(C)c1cccc(OCCCCN(C)C)c1 | ? | ? | - | 4µM | ? | -
COC(=O)c1c(C(=O)OC)c2c(-c3ccccc3)cc3cccc1n32 | . | . | - | . | . | -
COc1cccc(CNc2ccc3[nH]c(=O)[nH]c3c2)c1OCc1ccccc1Cl | ? | 13µM | - | . | 40µM | -
COc1ccc(CN2CCN(C(=O)c3ccco3)CC2)c(OC)c1OC | ? | . | - | . | 25.1µM | -
Cc1n[nH]c(=S)n1/N=C/c1ccc(OCc2ccc(Cl)cc2Cl)cc1 | - | - | - | 11µM | - | -
O=[N+]([O-])c1nn(-c2cccc(Cl)c2)n(O)c1=NCc1cccnc1 | - | ? | - | 7.9µM | ? | -
CC1=C(C(=O)OCc2ccccc2)C(c2ccccc2OS(=O)(=O)c2ccccc2[N+](=O)[O-])NC(=O)N1CCCC(=O)O (stereo not drawn) | - | . | - | . | ? | -99
Nc1cc(Cc2ccccc2)ccc1O | 45µM | . | - | . | 3.2µM | -
CC(C)OC(=O)C(C)Nc1n[nH]c(=S)[nH]c1=O (stereo not drawn) | - | - | - | 45µM | - | -
Cc1ccc(C(C)(O)CS(=O)(=O)Cc2ccccc2Cl)cc1 (stereo not drawn) | - | - | - | 44.7µM | - | -
CC1=C(C(=O)OCc2ccccc2)C(c2cccc([N+](=O)[O-])c2)NC(=O)N1CCCCCC(=O)O (stereo not drawn) | - | - | - | - | - | -
O=C(Nc1ccc2c(c1)OCO2)C1Cc2ccccc2CN1S(=O)(=O)c1cccs1 (stereo not drawn) | - | ? | - | - | ? | -72
COCCn1c(C23CC4CC(CC(C4)C2)C3)n[nH]c1=S | - | - | - | ? | 7.1µM | -
CCOC(=O)c1c(C)[nH]c(C(=O)OCC(=O)N(CC(C)C)C2CCS(=O)(=O)C2)c1C (stereo not drawn) | - | - | - | -[12.7 µM] | - | -
CC1CCN(C(=O)c2[nH]cnc2C(=O)Nc2ccccc2F)CC1 | . | . | - | . | . | -
Cc1cc(-c2cccs2)n[nH]1 | - | - | - | -[12.7 µM] | - | -
CCOC(=O)C(=NC(C)(C)C)NNc1cc(Cl)ccc1Cl | - | ? | - | 18µM | ? | -
N#Cc1ccc(C(=O)NN2C(=O)NC3(CCCCC3)C2=O)cc1 | - | - | - | 56µM | - | -
C/C(=N\NC(=O)COc1ccc(C(C)(C)C)cc1)c1ccc(N2CCOCC2)cc1 | - | - | - | 10µM | - | -
Cc1cc(C)nc(N/N=C/C2=C(N3CCOCC3)C(=C/c3ccccc3)/CC2)n1 | - | ? | - | 10µM | - | -
Cc1ccc(CNC(=O)CCS(=O)(=O)c2ccc3c(c2)oc(=O)n3C)cc1 | - | - | - | - | - | -
SMILES | HP1b binding inh | BAZ2B inh | PLK1 PBD inh | G9a block | JMJD2A Tudor inh | PI5P4Ka inh
CCCCCC(=O)Nc1cc(S(=O)(=O)N2CCOCC2)ccc1N1CCCC1 | - | - | - | 28µM | - | -
Cc1cc([N+](=O)[O-])nn1CC(=O)Nc1nc2ccccc2s1 | - | - | - | ? | - | -
O=C(CC(NS(=O)(=O)c1ccc(Cl)cc1)c1ccco1)NCc1ccco1 (stereo not drawn) | ? | ? | 30µM | - | -[11.4 µM] | -
CCOC(=O)c1c[nH]c2c(Cl)ccc(Cl)c2c1=O | - | - | - | - | - | -
CCOC(=O)c1cc(C#N)c(SC)nc1-c1ccccc1 | - | - | - | -[2.33 µM] | - | -
O=C(CSc1nnc(-c2ccncc2)n1Cc1ccco1)OC1CCCCC1 | - | - | - | -[12.7 µM] | - | .
CCCCC(=O)Nc1ccc(NCc2ccc(C)s2)cc1 | - | - | - | 50µM | ? | -
COCCn1c(=O)cnc2cnc(OCc3ccccc3)nc21 | . | . | . | -[12.7 µM] | . | .
Cc1ccccc1C(=O)NNS(=O)(=O)c1ccc(F)cc1 | . | . | - | . | . | -
COc1ccc(OC)c(/C=N/n2c(-c3n[nH]c4c3CCC4)n[nH]c2=S)c1 | - | - | - | . | 6.3µM | -
O=C(COc1ccc(Cl)cc1Cl)NNC(=S)NC(=O)c1ccco1 | ? | - | ? | 7.9µM | ? | -
CCc1nnc(NC(=O)c2cc(OC)c(OC)cc2[N+](=O)[O-])s1 | - | - | - | . | - | -
CCC(=O)N1CCN(c2ccc(NC(=O)c3ccc4c(c3)OCCO4)cc2)CC1 | - | - | - | - | - | -
COc1cc(OC)c(NC(=O)Nc2sc3nc4n(c(=O)c3c2C)CCC(C)CC4)cc1Cl (stereo not drawn) | - | - | . | - | - | .
C[C@@H](NC(=O)[C@@H]1Cc2ccccc2CN1)C(=O)NCC1CCCO1 (stereo partly drawn) | - | - | - | 50.1µM | - | -
Cn1c(CSCc2ccccc2)n[nH]c1=S | - | - | - | 7.9µM | 7.9µM | -
CCc1noc(C)c1C(=O)N1CCN(S(=O)(=O)c2ccc(C(C)=O)cc2)CC1 | - | - | - | 40µM | - | -
Cn1cc(C(=O)NCc2ccccc2)c(=O)c2cc(S(=O)(=O)N3CCCCCC3)ccc21 | - | - | . | - | - | .
COC(=O)c1sc2ccccc2c1C(=O)OC | - | - | - | ? | - | .
Cc1[nH]n(-c2ccc(Br)cc2)c(=O)c1C=Nc1ccc(S(=O)(=O)Nc2nccs2)cc1 | - | ? | ? | - | ? | ?
Cc1ccc(-c2nc(N)sc2-c2ccccc2)cc1C | ? | ? | - | ? | ? | -
CCCC1=NN2C(=N)/C(=C\c3ccc(SCc4ccco4)o3)C(=O)N=C2S1 | ? | 45µM | 24µM | 8.9µM | 50µM | -56
